Assay results reported in PubChem BioAssay (NCI).
About 79,000 compounds went through this panel and 15% of them were active in at least one assay; those are over-represented in the sample as a whole. No stated cut-off is given here; in the data, active means growth inhibition above about 70%; inactive means the rest.

What was measured:
[1] = NCI Yeast Anticancer Drug Screen. Data for the rad50 strain (AID 155);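 further: 0% = growth of vehicle-only cultures of the same strain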; conditions: S. cerevisiae rad50 strain growth inhibition; at 50.0 µM; active compounds read high
Procedure, shortened: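 Compounds were tested on a yeast strain with an engineered DNA damage repair alteration; the reported value is growth inhibition normalised to vehicle treatment.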

[2] = NCI Yeast Anticancer Drug Screen. Data for the mec2-1 strain (AID 157); conditions: S. cerevisiae mec2-1 strain, at 50.0 µM, active compounds read high
Procedure, shortened: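 Compounds were applied to mec2-1 yeast cells. Their growth was then compared with that of vehicle-treated cultures to give growth inhibition.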

[3] = NCI Yeast Anticancer Drug Screen. Data for the sgs1 mgt1 strain (AID 161);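 further: 0% = growth of cultures given vehicle only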; conditions: S. cerevisiae sgs1 mgt1 strain, at 50.0 µM, active compounds read high
Procedure, shortened: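 Percent growth inhibition was derived by comparing compound-exposed mutant yeast with vehicle-exposed cultures. The strain carries alterations in DNA damage repair.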

[4] = NCI Yeast Anticancer Drug Screen. Data for the cln2 rad14 strain (AID 165);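 further: 0% = growth equal to vehicle treated cultures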; conditions: S. cerevisiae cln2 rad14 strain, at 50.0 µM, active compounds read high
Procedure, shortened: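 Strain: cln2 rad14 yeast, altered in cell cycle control and DNA damage repair. Read-out: growth inhibition vs vehicle.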

[5] = NCI Yeast Anticancer Drug Screen. Data for the bub3 strain (AID 167); conditions: S. cerevisiae bub3 mutant strain, at 50.0 µM, active compounds read high
Procedure, shortened: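 Growth of a checkpoint-deficient yeast mutant is measured after compound exposure. Values represent inhibition relative to vehicle.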

[6] = NCI Yeast Anticancer Drug Screen. Data for the mlh1 rad18 strain (AID 175); conditions: S. cerevisiae mlh1 rad18 strain growth inhibition; at 50.0 µM; active compounds read high
Procedure, shortened: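 A repair-deficient yeast strain is exposed to test compound, and growth is scored relative to vehicle-treated controls.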

Measured: growth inhibition

O=S(=O)(Cc1c[nH]c2ccccc12)c1ccccc1
inactive: [1] 34.1% | [2] -3.2% | [3] 31.1% | [4] 11.3% | [5] 20.5% | [6] 37.6%

Cc1nc(C)c(C(=O)NNC(=O)C[n+]2ccccc2)cc1C(=O)NNC(=O)C[n+]1ccccc1
inactive: [1] -27.6% | [2] -4.15% | [3] -11.4% | [4] 11.7% | [5] -12.4% | [6] -25.1%

CCOC(OCC)C(Cl)(Cl)CCl
inactive: [1] 6.25% | [2] 4.45% | [3] -3.8% | [4] -25.4% | [5] -0.6% | [6] -6.35%

NC(=O)N/N=C(\Cc1nc2ccc(Cl)cc2[nH]c1=O)C(=O)Nc1ccc(Cl)cc1Cl
inactive: [1] 11.9% | [2] 11.8% | [3] 7.2% | [4] -30.1% | [5] -0.85% | [6] 15.2%

COc1ccc2c(c1)CC1=C2CCC2(C)C(=O)CC=C12 (stereo unspecified)
inactive: [1] 11.7% | [2] -8.35% | [3] -7.65% | [4] 11.8% | [5] 4.5% | [6] 4.85%

CN1CCN(CCN2C(=O)c3ccccc3C2=O)CC1
inactive: [1] -12.3% | [2] 2.65% | [3] -10.5% | [4] -15% | [5] -10.8% | [6] -43.8%

O=C1CN(c2ccccc2)C(=O)CN1CCN1CC(=O)N(c2ccccc2)CC1=O
inactive: [1] -34% | [2] 14.8% | [3] -4.5% | [4] -2.3% | [5] -31.5% | [6] -8.6%

COC(=O)c1cccc(=O)o1
inactive: [1] 2.55% | [2] 0.1% | [3] -18.4% | [4] -79% | [5] -1.2% | [6] 2.15%

C=CCOC(=O)CC(=O)OCC=C
inactive: [1] 0.6% | [2] 1.7% | [3] 0.35% | [4] -4% | [5] 3.05% | [6] -5.9%

O=C1OC(=O)c2c(Br)c(Br)c(Br)c(Br)c21
inactive: [1] 5.9% | [2] 8.65% | [3] -16.4% | [4] -8.9% | [5] -10.9% | [6] 2.7%

COc1ccc(NC(=O)c2oc3cc(O)ccc3c(=O)c2C)c([N+](=O)[O-])c1
inactive: [1] 0.65% | [2] -1.8% | [3] 11.5% | [4] 11.9% | [5] -15.2% | [6] 2.2%

O=C(Cc1ccccc1)NN1C(=O)/C(=C\c2ccccc2O)SC1=Nc1ccccc1
inactive: [1] 1.15% | [2] -6.3% | [3] 31.4% | [4] 13.5% | [5] -6.95% | [6] 7.25%

Nc1ccc(-c2csc(Nc3ccnc4cc(Cl)ccc34)n2)cc1
inactive: [1] -1.75% | [2] -5.4% | [3] 4.25% | [4] -7.85% | [5] 18.9% | [6] 7.6%

O=C(CC[N+](=O)[O-])OCC1OC(OC(=O)CC[N+](=O)[O-])C(O)C(O)C1O (stereo unspecified)
inactive: [1] 23% | [2] 0.85% | [3] 28.4% | [4] 34.1% | [5] 14.8% | [6] 38.8%

C/C=N\n1c(C)c(C#N)c(C#N)c1N
inactive: [1] 8.6% | [2] 10.2% | [3] -23.6% | [4] -14.1% | [5] -21.7% | [6] -35.5%

N#Cc1ccc(CC(=O)O)cc1
inactive: [1] 25.2% | [2] -16.5% | [3] 6.9% | [4] 0.35% | [5] -7.95% | [6] -7.75%

CCOC(=S)SC(=S)SC(=S)OCC
inactive: [1] 1.15% | [2] -27.1% | [3] 2.6% | [4] -27.8% | [5] -7.75% | [6] -22.2%

COC(=O)C1CCCCC1C(=O)OC (stereo unspecified)
inactive: [1] -11.1% | [2] -14% | [3] 0.85% | [4] -16.6% | [5] -5.3% | [6] 6%

Cc1cc[n+](CC(=O)CCc2ccc(C(=O)C[n+]3ccc(C)cc3)cc2)cc1
inactive: [1] 41.1% | [2] -1.85% | [3] 34.3% | [4] -6.4% | [5] -3.95% | [6] 11.1%

C/C(=N/N(CCCCN(/N=C(/C)c1ccccc1)c1ccccc1)c1ccccc1)c1ccccc1
inactive: [1] 48.5% | [2] 13.2% | [3] 17.1% | [4] 26.3% | [5] 1.55% | [6] 39.2%

O.[Cl][Co]([Cl])[Cl].c1c[nH]cn1.c1c[nH]cn1
inactive: [1] -0.85% | [2] -5.6% | [3] 15% | [4] 1.95% | [5] 8.4% | [6] -2.7%

CCCCCC1CC[N-]CC1.CCCCCC1CC[N-]CC1.N#C[S-].N#C[S-].[Cu]
inactive: [1] 33.4% | [2] 12.7% | [3] 5% | [4] -33.1% | [5] -16.7% | [6] 24.1%

CC(=O)c1cccc(NC(=O)Oc2ccc(Cl)cc2Cl)c1
inactive: [1] 4.55% | [2] 17.9% | [3] 3.25% | [4] 1% | [5] 11.3% | [6] 4.3%

O=CNC1(c2ccccc2)CCCCC1
inactive: [1] 2% | [2] -37% | [3] -12.2% | [4] 16.4% | [5] 4.6% | [6] 4.85%

ClNc1nc(NCl)nc(NCl)n1
inactive: [1] -17.7% | [2] -25.8% | [3] -5.1% | [4] 2% | [5] -9.8% | [6] -19.1%

CC(=O)c1cc([N+](=O)[O-])c(N)s1
inactive: [1] 7.35% | [2] -3.2% | [3] -13.2% | [4] 5.25% | [5] -4.15% | [6] -3.8%

CC1(C)C2=CCCC(=O)[C@@]2(C)CC[C@@H]1O
inactive: [1] -4.15% | [2] 4.65% | [3] -4.9% | [4] -26.1% | [5] 1.55% | [6] 3.35%

NC(=S)N/N=C/c1ccccc1S(=O)(=O)O
inactive: [1] 1.9% | [2] -12.8% | [3] -9.75% | [4] -16.2% | [5] 0.05% | [6] -4.7%

CCN(CC)CCOC1(Cc2ccccn2)CCCCC1
inactive: [1] 1.2% | [2] 15.2% | [3] 6.7% | [4] 21.3% | [5] -0.4% | [6] -9.75%

O=C(O)COc1cccc2ccccc12
inactive: [1] 5.25% | [2] -18.6% | [3] -0.7% | [4] -24.6% | [5] 1.75% | [6] 14.7%

O=C(NC1(C(=O)Oc2ccc([N+](=O)[O-])cc2)CCCC1)OCc1ccccc1
inactive: [1] 7.25% | [2] 20.2% | [3] 26.1% | [4] 8.85% | [5] -1.7% | [6] 28.9%

CCN(CC)C(=O)C1Cc2ccccc2N(C)C1 (stereo unspecified)
inactive: [1] -16.6% | [2] -8.5% | [3] -10.4% | [4] -41.5% | [5] 3.05% | [6] -2.85%

CC(C#N)(Nc1ccccc1)c1ccccc1 (stereo unspecified)
inactive: [1] 0.6% | [2] 6.75% | [3] 6.9% | [4] -32.6% | [5] -10.7% | [6] -6.4%

O=C(NC(=O)c1ccc(Cl)c(Cl)c1)Nc1ccc(Cl)cc1
inactive: [1] -1.45% | [2] -13.8% | [3] -6.35% | [4] -32.6% | [5] 11.2% | [6] 8%

CCCCCCSC#N
inactive: [1] 34.8% | [2] 13.9% | [3] -8.75% | [4] 18.1% | [5] 15.2% | [6] 7.05%

CC(=O)Nc1cccc2ccc([N+](=O)[O-])cc12
inactive: [1] 13.1% | [2] 0.9% | [3] -3.8% | [4] 16.4% | [5] -5.7% | [6] 7.85%

CNC1=C(Sc2ccc(C)cc2)C(=O)c2ccccc2C1=O
inactive: [1] -4.9% | [2] 1.8% | [3] 5.4% | [4] -0.45% | [5] -9.05% | [6] -8.7%

CC(=O)Oc1ccc(C(c2ccccc2)c2ccccc2)c2ccccc12
inactive: [1] -9.8% | [2] -13.4% | [3] -1.95% | [4] 2.85% | [5] -52.8% | [6] -18.9%

CC1(C)CC([N+](C)(C)CCCCCC[N+](C)(C)C2CC(C)(C)N(O)C(C)(C)C2)CC(C)(C)N1O
inactive: [1] 3.6% | [2] 0.45% | [3] 14.9% | [4] -4.3% | [5] -3% | [6] 12.5%

CCC(=O)NN1C(=O)c2ccccc2C1=O
inactive: [1] -13.8% | [2] -15.4% | [3] -23.4% | [4] -13.2% | [5] -16.5% | [6] -10.2%

CCC(CO)(CO)[N+](=O)[O-]
inactive: [1] 10.2% | [2] -2% | [3] -20.5% | [4] 5% | [5] 16.8% | [6] 7.25%
